Compound activity from PubChem BioAssay.
SUMO HTRF inh = blocks human SUMOylation mediated by UBC9; P63279; HTRF SUMOylation assay, SAE1/SAE2 + UBC9, in vitro; inhibition, % at 35 µM; actives 0.36% (n = 290,000); in the data active = inhibition above about 50%, passing the limit was not always enough; inconclusive = no clear call, values can overlap the other calls
p97 ATPase inh = human p97 ATPase inhibition. actives 0.42% (n = 220,000). AID 1481. recombinant p97 ATPase, Kinase-Glo ATP luminescence, 3 h. inhibition, % at 8 µM; in the data active = inhibition above about 15%;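 note: 0% = DMSO vehicle and 100% = wells lacking enzyme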
Target sequence (P55072 whole entry, looked up): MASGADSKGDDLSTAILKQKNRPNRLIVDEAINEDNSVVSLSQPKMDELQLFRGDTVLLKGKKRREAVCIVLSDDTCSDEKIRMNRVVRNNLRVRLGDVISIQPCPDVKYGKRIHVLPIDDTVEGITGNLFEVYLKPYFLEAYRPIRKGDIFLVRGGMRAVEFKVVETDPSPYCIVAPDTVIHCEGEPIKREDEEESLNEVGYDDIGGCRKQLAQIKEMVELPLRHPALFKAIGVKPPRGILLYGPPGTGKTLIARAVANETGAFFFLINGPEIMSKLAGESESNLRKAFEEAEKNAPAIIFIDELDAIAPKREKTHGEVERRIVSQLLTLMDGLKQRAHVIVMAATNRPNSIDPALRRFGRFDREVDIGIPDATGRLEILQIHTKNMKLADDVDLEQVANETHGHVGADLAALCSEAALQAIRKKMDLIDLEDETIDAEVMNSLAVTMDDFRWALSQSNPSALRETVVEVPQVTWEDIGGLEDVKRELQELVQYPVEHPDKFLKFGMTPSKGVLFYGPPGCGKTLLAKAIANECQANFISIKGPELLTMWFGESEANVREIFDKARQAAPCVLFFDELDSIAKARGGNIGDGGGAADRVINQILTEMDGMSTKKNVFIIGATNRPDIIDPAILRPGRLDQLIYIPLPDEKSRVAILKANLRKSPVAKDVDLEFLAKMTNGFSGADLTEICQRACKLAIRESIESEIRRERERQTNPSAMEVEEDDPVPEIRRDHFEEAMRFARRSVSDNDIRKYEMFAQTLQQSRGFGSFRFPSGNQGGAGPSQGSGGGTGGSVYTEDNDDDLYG
PfM18AAP inh-1 = PfM18AAP enzyme inhibition. recombinant PfM18AAP, H-Glu-NHMec fluorogenic cleavage. inhibition, % at 7.35 µM. actives 1.2% (n = 290,000). AID 1822;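 active = inhibition above the campaign mean inhibition over all tested compounds plus 3 SD, cut at about 28% in these data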;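 note: 0% = plate median of test compound wells and 100% = 2 mM ZnCl2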
PHOSPHO1 inh = inhibitors of human PHOSPHO1 phosphatase. actives 1.1% (n = 290,000). recombinant PHOSPHO1, absorbance phosphatase assay. AID 1565. inhibition, % at 13.3 µM; in the data active = inhibition above about 60%
HDAC3 inhib = inhibitors of human histone deacetylase 3. O15379. recombinant HDAC3, fluorogenic peptide/trypsin coupled, fluorescence. inhibition, % at 8.3 µM. actives 0.15% (n = 320,000). AID 2718; in the data active = inhibition above about 26%, passing the limit was not always enough; inconclusive = no clear call, values can overlap the other calls
G6PDH counter = counter-screen for G6PDH assay hits: L. mesenteroides G6PDH inhibition. Purified L. mesenteroides G6PDH, diaphorase/resazurin coupled fluorescence, 45 min. inhibition, % at 5 µM. actives 0.12% (n = 200,000). AID 1020; in the data active = inhibition above about 50%
PfM18AAP inh-2 = confirmation of Plasmodium falciparum M18 aspartyl aminopeptidase inhibitors | actives 28% (n = 2,400) | shares compounds with PfM18AAP inh-1 | recombinant PfM18AAP, H-Glu-NHMec fluorogenic cleavage | AID 2170 | inhibition, % at 7.35 µM;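 active = mean inhibition over replicate wells above the hit cutoff set for the earlier primary screen, cut at about 29% in these data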;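 note: 0% = median of test compound wells and 100% = 2 mM ZnCl2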
CTSL1 counter = counter-screen for PFM18AAP inhibitors: confirmation of human cathepsin L inhibitors; shares compounds with PfM18AAP inh-1; purified cathepsin L1, Z-Leu-Arg-MCA fluorescence; inhibition, % at 5.96 µM; 2,400 tested, under 10 active;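 active = average inhibition across replicates above the hit cutoff set in the earlier primary screen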;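 note: 0% = median of test compound wells and 100% = Z-Phe-Ala-diazomethylketone 1 µM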
Active calls of the source: *; ? = inconclusive; / = not tested or not shown. A selection: hits, their analogues and other compounds. The true share with any hit is near 2.5%.

SMILES | SUMO HTRF inh | p97 ATPase inh | PfM18AAP inh-1 | PHOSPHO1 inh | HDAC3 inhib | G6PDH counter | PfM18AAP inh-2 | CTSL1 counter
Cc1ccc(CN2CC(C(=O)N3CCN(S(=O)(=O)c4cccc(F)c4)CC3)CC2=O)cc1 (centres undefined) | / | / | / | / | -9 | / | / | /
Nn1c(SCc2ccccc2)nc2ccccc21 | 10 | / | 6 | -10 | -5 | / | / | /
CCSc1nnc(NC(=O)CSc2nnc(CNC(=O)c3ccc(OC)c(OC)c3)o2)s1 | -13 | 5 | 14 | 3 | 3 | 5 | / | /
Cc1nc(N/N=C/c2ccc(O)cc2O)cc(N2CCOCC2)n1 | -25 | / | 49* | 34 | 4 | / | 34* | 1
CCOc1ncccc1C(=O)OCC(=O)N1CCC(C)CC1 | / | / | / | / | 1 | / | / | /
C=CCC1(CC=C)CCCN1C(=O)Cn1nnnc1CN(C)C(C)C | 0 | / | -4 | -3 | 5 | / | / | /
C=CCNC(=O)c1sc(=S)n(-c2ccc(C(=O)OCC)cc2)c1N | -12 | 0 | 42* | 22 | 0 | 22 | -4 | 0
Nc1ccc(C(=O)Nc2nc3ccccc3s2)cc1 | 4 | -4 | 3 | 2 | 6 | -10 | / | /
CC(=O)/C(=N/Nc1cccc(C)c1)N1CCOCC1 | 8 | 2 | 42* | 92* | -2 | 2 | -68 | 27*
O=Cc1c(-c2ccc(Cl)cc2)oc2ccc(O)cc12 | / | / | / | / | 3 | / | / | /
Cc1cc(N2CCCC2)ccc1/C=N/n1cnnc1 | 29 | -2 | 32* | -38 | 2 | 0 | 3 | 2
CC1SC(=S)N(c2ccc(N(C)C)cc2)C1=O (centres undefined) | -10 | / | 33* | 14 | -9 | / | 10 | -1
COc1cc(C(=O)Nc2cc(C)ccn2)ccc1OCC(=O)N1CCOCC1 | -2 | / | -1 | 51 | 6 | / | / | /
CCN1C(=O)C(=O)N(CC(=O)NC(C)CCc2ccccc2)C1=O (centres undefined) | / | / | / | / | 13 | / | / | /
COc1cc(C(=O)NC(=S)Nc2ccc3[nH]c(=O)[nH]c3c2)cc(OC)c1OC | -20 | / | 7 | 32 | -1 | / | / | /
CCOc1cccc(-c2nnc3sc(-c4ccc(C)cc4)nn23)c1 | 14 | / | / | 10 | / | 4 | / | /
Nc1ccccc1Nc1cc(-c2ccccc2)[nH]n1 | 4 | 7 | 39* | 17 | / | 0 | -27 | 4
CN(Cc1ccccc1)S(=O)(=O)CCNC(=O)c1ccc2c(c1)OCO2 | / | / | / | / | 0 | / | / | /
Cc1ccc2sc(C)[n+](CCO)c2c1 | 4 | -2 | 37* | -26 | 11 | -2 | -5 | 2
CCC1(CC)NC(=O)N(CC(=O)OCC(=O)Nc2ncc(Cl)cc2Cl)C1=O | / | / | / | / | -6 | / | / | /
CCCOC(=O)c1ccc(O)c(OC)c1 | 13 | -4 | -1 | 25 | 0 | 9 | / | /
CC(C)C[C@@]12C(=O)N(c3cccc(F)c3)C(=O)N1[C@H](c1ccc(Cl)cc1)[C@@H]1C(=O)N(C3CCCCC3)C(=O)[C@@H]12 | / | / | / | / | -14 | / | / | /
Cn1nc(C(C)(C)C)cc1C(=O)NN1CCOCC1 | 20 | / | -6 | 27 | -4 | / | / | /
CCOc1ccccc1Nc1nc(-c2sc(C)nc2C)cs1 | -5 | -6 | -6 | -1 | 8 | 2 | / | /
O=C(CSc1nc2cc(S(=O)(=O)N3CCOCC3)ccc2o1)Nc1c(F)cccc1F | 27 | 4 | 32* | -164 | 5 | 5 | 3 | -1
SMILES | SUMO HTRF inh | p97 ATPase inh | PfM18AAP inh-1 | PHOSPHO1 inh | HDAC3 inhib | G6PDH counter | PfM18AAP inh-2 | CTSL1 counter
CC(C)(C)c1ccc(O)c(N)c1 | -9 | -4 | 46* | 27 | 11 | 5 | 76* | -3
Oc1cccc(/C=N/N=C/c2cccc(O)c2O)c1O | 7 | / | 42* | 3 | 7 | / | 7 | -1
CCCC[n+]1ccn(-c2nc3ccccc3nc2[N-]S(=O)(=O)c2ccccc2)c1 | -5 | -6 | -9 | -8 | -2 | -8 | / | /
CC(=O)NC(CC(=O)NNC(=O)c1cc2ccccc2cc1O)c1ccccc1 (centres undefined) | -12 | / | 32* | 20 | 7 | / | -16 | 1
CC(C)(C)c1nc(Sc2ccc([N+](=O)[O-])cn2)n[nH]1 | 23 | 6 | -2 | 42 | 4 | / | / | /
Cc1csc2c(SCC(=O)NNS(=O)(=O)c3cccc(C(F)(F)F)c3)ncnc12 | 2 | -7 | 36* | 32 | -4 | / | -38 | -4
CC(=O)c1ccc2c(c1)C1C=CCC1C(c1ccncc1)N2 (centres undefined) | 15 | 6 | 20 | 48 | 2 | 7 | / | /
Cc1ccc(N=Cc2cccc(O)c2O)c(C)c1 | 9 | 10 | 34* | 21 | -4 | 54* | 37* | -4
Cc1ccc(CN2CCN(/N=C/C(Br)=C\c3ccccc3)CC2)cc1 | -1 | -2 | -4 | 2 | -1 | / | / | /
CCOc1ccc(N(Cc2ccc(C(=O)O)cc2)S(=O)(=O)c2ccc(C)cc2)cc1 | 7 | / | 5 | 23 | ? | / | / | /
CCn1c(C)nc2cc(C(=O)NNC(=S)Nc3ccc(C)cc3)ccc21 | 23 | -2 | 40* | -128 | 8 | / | -52 | -1
Cc1cc(C)n(CC(=O)NNC(=O)COc2ccc(Br)cc2F)n1 | / | / | / | / | 3 | / | / | /
CSCC[C@H](NC(=O)N1CCn2c1nc1ccccc12)C(=O)N[C@@H](C(=O)O)c1ccccc1 | 12 | / | 51* | 34 | 0 | / | 42* | -5
Cc1ccc(NC(=S)Nn2cnnc2)c(C)c1 | 4 | / | 72* | -24 | -3 | / | 65* | 0
N#Cc1cc(Cl)c(N2CCOCC2)cc1C#N | 2 | -6 | 2 | 19 | 2 | 4 | / | /
CN(C)c1ccc2nc3ccc(=[N+](C)C)cc-3sc2c1 | -226 | -13 | 22 | -14 | 5 | 1 | / | /
Cn1cnc(C(=O)NCc2ccc(CNC(=O)OC(C)(C)C)cc2)c1C(=O)NCc1ccc(CNC(=O)OC(C)(C)C)cc1 | / | / | / | / | 20 | / | / | /
O=C(NNc1nc2c(F)cc(F)cc2s1)C1=COCCO1 | -8 | -3 | 33* | 27 | -1 | 0 | -5 | 0
CCOc1ccc(C2=CC(=O)C[C@H](c3ccc(OC)cc3)C2)cc1 | / | / | / | / | -7 | / | / | /
CC(Sc1ccccc1)C(=O)Nc1ccc(N2CCOCC2)cc1 (centres undefined) | 12 | -2 | 5 | -16 | 4 | 12 | / | /
Cc1cc(NS(=O)(=O)c2ccc(Nc3nc(-c4ccc(O)cc4)cs3)cc2)no1 | 16 | 6 | 43* | 0 | 9 | 4 | 18 | -4
O=C1OCC/C1=C\OCCCO/C=C1\CCOC1=O | 9 | 2 | -1 | 42 | 2 | / | / | /
